# Hits are enriched below; roughly 3.4% of the tested compounds scored in any of these assays.
# PAX8 reporter: inhibitors of PAX8-driven TPO luciferase reporter, primary screen, RMG-I cells, single concentration | SteadyGlo, 24 h | inhibition, % at 12.6 µM | actives 1.2% (n = 360,000) | AID 652154, 2013;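 active means mean replicate inhibition at least 60% with every replicate also reaching 60%; inconclusive means only one of the two criteria is met; inactive means mean below 60% and not all replicates reaching 60%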;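 further: luciferase light reporting Pax8 driven TPO promoter activity; plate controls were median of neutral control wells for no effect and mitoxantrone controls for full effect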
# EWS-Fli inh: EWS/Fli-driven NR0B1 reporter inhibitors, primary screen, A673 cells, NR0B1 luciferase, luminescence, MLPCN library; inhibition, % at 12.6 µM; AID 651661, 2012; viability-normalised; actives 0.67% (n = 350,000);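 active means mean inhibition of at least 50% after viability correction, with every replicate also passing that limit; inconclusive means mean reaches 50% but only one of two replicates passes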;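 further: firefly luciferase signal divided by Alamar Blue viability fluorescence both relative to DMSO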
# PGC1a acetyl inh: inhibitors of PGC1a acetylation signal, primary screen, cell-based, U2OS, AlphaScreen, inhibitor mode. AlphaScreen anti-acetyl-lysine; with virally co-expressed GCN5 acetyltransferase. inhibition, % at 15.6 µM. actives 0.17% (n = 350,000). AID 651687, 2012;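 active means every replicate shows inhibition of at least 40%; inconclusive means mean inhibition at least 40% but some replicate below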;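 further: 0% = neutral control wells and 100% = positive control wells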
# SIRT5 block: SIRT5 desuccinylase inhibitors, primary screen, biochemical, fluorescence imaging, single point, set 5 | Purified SirT5, succinyl-peptide AMC, trypsin-coupled fluorescence | inhibition, % at 15 µM | actives 1.1% (n = 330,000); in the data active means inhibition above about 15%; inconclusive means no clear call, values can overlap the other calls
# Target sequence (Q9NXA8 whole entry, looked up): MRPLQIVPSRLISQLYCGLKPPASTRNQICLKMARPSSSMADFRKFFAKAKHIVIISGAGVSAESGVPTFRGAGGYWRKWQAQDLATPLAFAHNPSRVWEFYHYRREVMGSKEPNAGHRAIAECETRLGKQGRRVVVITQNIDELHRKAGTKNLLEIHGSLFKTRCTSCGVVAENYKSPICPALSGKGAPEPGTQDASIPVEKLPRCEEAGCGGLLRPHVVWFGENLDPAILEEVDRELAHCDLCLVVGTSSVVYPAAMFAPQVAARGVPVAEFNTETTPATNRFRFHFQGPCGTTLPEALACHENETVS
# LGR2 inh: inhibitors of bursicon-induced LGR2 CRE-luciferase signal, primary screen, cell-based, HEK293, CRE-luciferase reporter, bursicon stimulation; AID 720647, 2013; inhibition, % at 9.99 µM; bursicon-stimulated, 4 h; actives 0.35% (n = 380,000); Drosophila bursicon receptor LGR2 (rickets);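 active means drop in luminescence signal, shown as inhibition above about 50% in the replicate tests, limit read from the data, passing the limit was not always enough; inconclusive means probably only some replicates passing the limit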;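 further: agonist challenge used bursicon conditioned medium at about half maximal strength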
# rRNA inh HTS: reduced GFP signal of wild-type E. coli, primary screen, bacterial rRNA inhibitor project, GFP/RFP fluorescence, OD600, single point | E. coli WT GFP vs humanized-ribosome RFP mutants, 24 h; active compounds read low; DMSO median 0, no signal -100 | actives 1.6% (n = 350,000) | AID 720706, 2013 | GFP signal change (wild-type ribosome), % (concentration not given with the values);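 active means significant combined selectivity score with lowered wild-type GFP, culture density cut under 30%, mutant RFP and density less affected; inactive means any of these conditions unmet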
# Numbers without * were called inactive; ? = inconclusive; . = no result given; ! = a repeat was not active.
SMILES,PAX8 reporter,EWS-Fli inh,PGC1a acetyl inh,SIRT5 block,LGR2 inh,rRNA inh HTS
COC(=O)c1cc(=O)n(Cc2ccc(F)cc2)c(=Nc2ccccc2)s1,4,21,.,-4,24,-1
C[C@@H]1CN([C@@H](C)CO)C(=O)c2cc(NC(=O)Nc3ccc(F)cc3)ccc2O[C@@H](C)CCCCO[C@@H]1CN(C)Cc1ccc(C(F)(F)F)cc1,80*,9,-6,3,22,0
C[C@H](CO)N1C[C@H](C)[C@@H](CN(C)Cc2cccc(C(=O)O)c2)Oc2ncc(-c3ccccc3F)cc2C1=O,.,-11,-4,2,-21,2
COc1ccc(CNC(=O)C2Cc3c(-c4cccc(C(C)=O)c4)ccnc3O2)cc1OC (stereo not given),9,24,.,-3,-19,2
COc1ccc(CN(C)C[C@@H]2Oc3ccc(NC(=O)CCCCCC(=O)Nc4ccccc4N)cc3CC(=O)N([C@H](C)CO)C[C@@H]2C)cc1,20,-2,-3,3,-23,-2
COC(=O)[C@]1(CCS(=O)(=O)c2ccccc2)N=C(c2ccc(OCCCO)cc2)O[C@@H]1c1ccccc1CN=[N+]=[N-],95*,27,-5,-2,.,.
C[C@@H]1CN([C@H](C)CO)C(=O)CCCn2nncc2CO[C@H]1CN(C)Cc1cccnc1,-14,-2,16,17*!,6,1
CCc1ccc(OCCSc2nc3ccccc3n2CC(=O)O)cc1,-19,8,.,-4,-6,-15
Cc1cccc(N2NC(=O)/C(=C/c3ccc(-c4ccc(Cl)c(C(=O)O)c4)o3)C2=O)c1,9,1,-4,16*,4,18
COc1ccc(S(=O)(=O)N(C)C[C@@H]2OCCCC[C@@H](C)Oc3ccc(NS(=O)(=O)c4ccc(Cl)cc4)cc3C(=O)N([C@H](C)CO)C[C@@H]2C)cc1,13,8,11,16*,-3,2
O=C(NCc1cccc(C(F)(F)F)c1)C1CC(c2ccccc2[N+](=O)[O-])=NO1 (stereo not given),-9,-5,5,-6,-9,-33*
Cc1cccc(Nc2nc(N)nc(CCl)n2)c1,90*,40,13,0,-9,-2
C[C@@H]1CN([C@@H](C)CO)C(=O)c2cc(C#CC(C)(C)O)cnc2O[C@@H]1CN(C)Cc1cccc(F)c1,-8,8,-5,.,-3,1
Nc1cccn2c(-c3ccc(Cl)c(Cl)c3)cnc12,-124,-117,.,-3,-106,-26*
Cc1cc2nnc(SCC(=O)NCc3cccs3)n2c2ccccc12,.,.,-1,.,.,.
O=C(Nc1ccc(F)c(Cl)c1)c1cc(C2CCCN(S(=O)(=O)c3ccccc3)C2)on1 (stereo not given),16,24,-15,.,4,-5
CCNC(=S)N/N=C/c1cn(Cc2ccc(F)cc2)c2ccccc12,8,-13,.,2,.,.
CCOc1ccccc1Nc1ccnc2cc(Cl)ccc12,-9,2,3,4,9,-16
COc1ccc(C[C@@H]2CCn3nncc3COC[C@@H](CC(C)C)NC2=O)cc1,.,.,.,.,.,2
Nc1n[nH]c(C2CC2)c1N=Nc1ccc(Cl)cc1,6,-4,12,-1,-12,-9
CC(C)NC(=S)N1CCCN(c2ncccc2[N+](=O)[O-])CC1,1,-1,17,17*,3,6
C[C@H](CO)N1C[C@H](C)[C@@H](CN(C)CC2CCOCC2)Oc2ncc(Br)cc2C1=O,-3,-2,89*!,-3,?,-1
C[C@@H](NC(=O)C[C@@H]1C=C[C@@H](NC(=O)C2CCC2)[C@@H](CO)O1)c1ccccc1,3,-5,7,2,13,1
Cc1ccc(S(=O)(=O)Nc2ccc3c(c2)C(=O)N([C@@H](C)CO)C[C@H](C)[C@@H](CN(C)S(=O)(=O)c2ccc(Cl)cc2)OCCCC[C@H](C)O3)cc1,53,21,6,.,0,-2
O=C(c1ccccc1)C(CCC(CN1CCOCC1)C(=O)c1ccccc1)CN1CCOCC1 (stereo not given),.,.,-33,.,.,.
COc1ccc(C#Cc2ccc([C@H]3[C@@H](CO)N4CCCCN(C(=O)Nc5ccccc5)C[C@@H]34)cc2)cc1,1,14,1,1,14,7
Cc1cccc(CN(C)C[C@@H]2OCc3cnnn3CCCC(=O)N([C@H](C)CO)C[C@@H]2C)c1,.,4,0,15*,-2,-1
O=C(c1cccnc1)N1C[C@H]2[C@@H](c3ccccc31)[C@@H](CO)N2C(=O)Nc1ccccc1,-10,7,5,-3,-1,3
